Results: PubChem BioAssay AID1233 (SRMLSC, 2008)
Entries with a potency or affinity are not part of this list. The source made the active and inactive calls.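 The calls were made as follows: active = a dose-response curve fit returns a half-maximal inhibitory concentration, extrapolated values included; inactive = the fit returns no such concentration.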

Each compound was assayed against HMG-CoA reductase [Enterococcus faecalis] (UniProt Q9FD70) (assay: inhibitors of E. faecalis class II HMGR, confirmation, biochemical, Enterococcus faecalis (AID 1233)). Details: purified E. faecalis HMGR, NADPH absorbance 340 nm kinetics; series mostly up to 100 µM.

outcome, inactive:
COC1(OC)N=C(NC(=O)Nc2ccccc2)C2(C#N)C(c3ccccc3)C12C#N (centres undefined)
CCc1c(C)nc2ncnn2c1NCCc1ccccc1
Cc1ccc(-c2cc(C(=O)O)n(-c3ccc(S(N)(=O)=O)cc3)n2)cc1
CC(C)(C)Cc1nnc(NS(=O)(=O)c2ccccc2)s1
COc1cc(S(=O)(=O)N2CCC(c3nc4ccccc4s3)CC2)ccc1S(=O)(=O)NC1CCCC1
CC(=O)c1ccc(NC(=O)c2ccc(NC(=O)CCS(=O)(=O)c3cccs3)cc2)cc1
CC(=O)N(C)c1nc(N)n(-c2ccccc2)n1
O=C(NN1S(=O)(=O)c2ccccc2S1(=O)=O)c1ccc(Br)cc1
Cc1cccc(N/N=C(\C#N)S(=O)(=O)C(C)(C)C)c1
COc1cc(OC)c(C(=O)NC2CC(C)(C)NC(C)(C)C2)cc1OC
CC(=O)Oc1ccccc1-c1nc(C)nc(N(C)C(C)=O)n1
COC(=O)Cc1cc(=O)n2[nH]cnc2n1
COCCOC(=O)c1c(NC(=O)CN2CCOCC2)sc(C(N)=O)c1C
COc1cc(/C=C2/C(=O)ON=C2C)ccc1OCc1cccc(F)c1
CC(C)(C)OC(=O)N1CCC[C@H]1c1nnc(SCc2ccccc2F)o1
Clc1cccc(CN2CCC(Cc3ccccc3)CC2)c1
Cc1ccc(-c2cc(C(=O)NCc3ccc4c(c3)OCO4)[nH]n2)c(O)c1C
CN(CCOC(=O)c1cccc(Br)c1)C(C)(C)C
CCNC(=O)NC(=O)C(C)OC(=O)c1ccc(-n2nc(SC)sc2=S)cc1 (centres undefined)
